Screening results (PubChem BioAssay)
12-LOX inh: ALOX12 (human) lipoxygenase inhibition. P18054. purified 12hLO, xylenol orange hydroperoxide absorbance. Potency, µM (titrated, usually from 108 µM), inactives show at the highest dose activity change, negative = inhibition, hits mostly inhibitors. 580,000 compounds, 1.1% hits. AID 1671190; further: on the % scale 0 is the no-effect control and ±100 the full control effect
Target sequence (P18054 whole entry, looked up): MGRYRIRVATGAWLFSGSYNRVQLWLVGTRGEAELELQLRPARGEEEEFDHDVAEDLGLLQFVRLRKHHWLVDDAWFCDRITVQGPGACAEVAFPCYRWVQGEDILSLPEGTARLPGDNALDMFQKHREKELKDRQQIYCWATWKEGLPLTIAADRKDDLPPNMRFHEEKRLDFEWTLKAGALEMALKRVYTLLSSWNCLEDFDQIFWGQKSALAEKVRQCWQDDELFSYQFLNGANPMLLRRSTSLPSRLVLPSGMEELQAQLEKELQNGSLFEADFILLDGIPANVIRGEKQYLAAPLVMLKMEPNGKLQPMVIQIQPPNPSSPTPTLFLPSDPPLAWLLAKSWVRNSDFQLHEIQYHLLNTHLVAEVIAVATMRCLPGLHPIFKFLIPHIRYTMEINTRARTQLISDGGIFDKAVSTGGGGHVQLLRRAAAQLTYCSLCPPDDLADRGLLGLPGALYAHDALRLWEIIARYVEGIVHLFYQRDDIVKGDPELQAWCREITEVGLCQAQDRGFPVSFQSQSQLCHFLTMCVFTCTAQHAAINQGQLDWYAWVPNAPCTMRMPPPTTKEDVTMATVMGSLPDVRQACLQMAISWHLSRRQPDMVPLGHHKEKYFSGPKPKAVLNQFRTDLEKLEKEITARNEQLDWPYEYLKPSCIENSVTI
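Purified human 12hLO (150 nM final) in 25 mM Hepes, 0.01% Triton X-100, pH 7.0 was preincubated 15 min at room temperature with compound. Then 40 uM arachidonic acid was added, 30 min. Hydroperoxide was read by Fe-XO absorbance ratio 573/405 nm.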
S2 tox: reduces viability in counter-screen for ATXN expression inhibitors; 400,000 compounds, 0.49% hits; Potency, µM (titrated, usually from 56.7 µM), actives largely listed as cytotoxic; S2 cells (HEK-293 line with an ATXN2-luciferase reporter) viability, CellTiter-Fluor protease fluorescence, 24 h; AID 651635; further: nearly all actives have a fitted effect of over 40% in size
HepG2 viability: counter-screen for TGF-b inhibitors: cytotoxicity in HepG2 cells | HepG2 CAGA-GFP viability, ATP luminescence, 18 h | Potency, µM (titrated, usually from 46.1 µM), without a hit: at the highest dose activity change, negative = cytotoxicity, most hits filed as cytotoxic | 410,000 compounds, 0.76% hits | AID 588856
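HepG2 CAGA-GFP cells (1000/well, DMEM with 1% FBS) received compound, then TGF-beta at 500 pg/mL final, and were incubated 18 hours at 37 degrees C. Viability was read by CellTiter-Glo luminescence. Media-only wells were set as complete cell-killing and DMSO as no toxicity.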
TGFb inhibitor: inhibitors of TGF-b signaling; Potency, µM (titrated, usually from 46.1 µM), for inactives: at the highest dose activity, negative = inhibition, usual class: inhibitors; AID 588855; 410,000 compounds, 1.2% hits; HepG2 CAGA-GFP TGF-b/SMAD3 reporter, GFP fluorescence, 18 h; TGF-beta stimulated, 500 pg/mL final; further: on the % scale 0 is the no-effect control and ±100 the full control effect; nearly all actives have a fitted effect of over 65% in size
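Using HEPG2 CAGA-GFP reporter cells at 1000 cells/well, we pinned test compounds, stimulated with recombinant TGF-beta (500 pg/mL final) and measured total well GFP after 18 h.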
ATXN2 expr inh: ATXN2 expression inhibition; HEK-293 ATXN2-luciferase reporter, luminescence, 24 h; Potency, µM (doses to about 57 µM), inactives show at the top dose activity change, negative = inhibition, hits mostly inhibitors; 360,000 compounds, 0.72% hits; further: on the % scale 0 is the no-effect control and ±100 the full control effect; nearly all actives have a fitted effect of over 55% in size
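qHTS (up to 57 uM final) was run with 24 h compound exposure of reporter cells at 37 °C. Each well was multiplexed: SteadyGlo luminescence measured ATXN2-luciferase expression after a fluorogenic Gly-Phe-AFC viability readout (25 uM final).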
The depositor's hits bear a star; i = inactive; ? = inconclusive; nt = not tested or not shown; [ ] = remark or other dose. In the library only some 2.7% were active in any assay of this set; here they are far more common. The call rests on the fitted dose curve; in most records, active means well fitted curve in the direction sought with a large enough effect; inconclusive means small, poorly fitted or top-dose-only effect, or another doubt; inactive means no such curve, though single readings can be large; an effect the other way counts as inactive or inconclusive. Potency means the concentration at half of the fitted maximal effect.

SMILES | 12-LOX inh | S2 tox | HepG2 viability | TGFb inhibitor | ATXN2 expr inh
CC(=O)Nc1ccc(S(=O)(=O)NC2C3(C)CCC(C3)C2(C)C)cc1 (stereo not given) | 3.16µM* | i | -4.4% | 0.0% | 0.5%
COc1ccc(/C=C(/C#N)C(=O)Nc2cccc3ncccc23)cc1OC | 15.8µM* | nt | nt | nt | nt
CC(NC(=O)C1CCCN1S(=O)(=O)c1ccc2c(c1)n(C)c(=O)c(=O)n2C)c1ccccc1 (stereo not given) | 0.6% | i | -28.8% | -1.8% | -0.8%
COC(CNC(=O)c1c[nH]c2ccc(S(=O)(=O)N3CCC4(CC3)OCCO4)cc2c1=O)OC | -13.4% | i | -4.3% | 3.55µM* | -3.2%
COc1ccc(CCNc2nc(C)nc3sc4c(c23)CCCC4)cc1OC | -21.4% | nt | nt | nt | nt
CCOC(=O)C1=C(N)Oc2cc(O)ccc2C1c1cccc(Cl)c1 (stereo not given) | ? | i | 2.8% | 20µM* | -15.4%
C=CCC[C@H](Cc1ccc(F)cc1)C(=O)OC[C@@H](C)NC(=O)[C@H](CC=C)CC(=O)N(CCO)Cc1ccccc1 | -32.5% | ? | -9.7% | ? | ?
Oc1ccc(/C=N/Nc2ccnc3cc(Cl)ccc23)c(O)c1O | ? | i | -1.0% | 0.0% | 2.6%
Cc1ccc([N+](=O)[O-])cc1S(=O)(=O)N(C)N=Cc1cnc2ccc(Br)cn12 | 8.63µM* | nt | nt | nt | 0.0485µM*
CCc1cc(C(=O)Nc2ccc(OC)nc2)sc1C | ? | i | -2.5% | 1.3% | 22.2%
O=C(Nc1ccc(Cl)c(C(F)(F)F)c1)C1Cc2c(-c3ccc4c(c3)OCO4)ccnc2O1 (stereo not given) | -23.4% | i | -30.6% | 11.2µM* | ?
CC1=NN2C(=N)/C(=C\c3ccc(SCc4ccccc4)o3)C(=O)N=C2S1 | 39.8µM* | i | -2.3% | 1.5% | -17.8%
C=CCn1c(-c2cccn(Cc3ccc(Cl)cc3)c2=O)n[nH]c1=S | ? | i | 3.9% | -3.1% | -6.9%
C=CCc1cccc(C=Nc2cc(Br)ccc2O)c1O | 35.5µM* | i | -9.7% | 0.0% | 2.7%
COc1cccc(/C=N/NC(=O)c2c(C)nc3ccc(Br)cn23)c1O | nt | i | -19.0% | ? | 0.631µM*
Cc1cc(C)cc(NC(=O)N2CCCC2c2ccco2)c1 (stereo not given) | 6.7% | nt | nt | nt | nt
C=CCC[C@H](Cc1ccc(F)cc1)C(=O)OC[C@H](Cc1c[nH]c2ccccc12)NC(=O)[C@H](CC=C)CC(=O)N(CCO)Cc1ccccc1 | -11.4% | 31.6µM* | -26.5% | ? | ?
Clc1ccc(N/N=C/c2ccncc2)cc1Cl | ? | i | 0.7% | -1.7% | 22.0%
COc1ccccc1-c1n[nH]c(=S)n1Cc1ccccc1 | 28.2µM* | i | -8.6% | -2.8% | 186.6%
Cc1ccc(SC/C(O)=C(\C#N)c2nc3ccccc3s2)cc1 | -34.7% | i | -22.7% | 25.1µM* | 16.4%
Cc1ccc(Cl)cc1N1CCN(C(=O)c2cc(S(=O)(=O)N3CCC(C)CC3)cn2C)CC1 | -8.9% | i | -19.2% | 7.08µM* | 2.6%
CCOCCOC(=O)c1nc2ccccc2nc1Nc1ccc(Cl)cc1 | 10µM* | nt | nt | nt | nt
COc1cc(/C=N/NC(N)=S)ccc1OCc1ccc(C)cc1 | 44.7µM* | i | -7.4% | 17.8µM* | nt
Cn1c(=O)c(C(=O)NNC(=O)c2ccc(Br)cc2)c(O)c2ccccc21 | -1.6% | ? | -44.2% | 7.08µM* | -11.0%
Cc1cnc2c(S(=O)(=O)NC(c3cccs3)C(C)C)cccc2c1 (stereo not given) | -10.4% | nt | nt | nt | nt
SMILES | 12-LOX inh | S2 tox | HepG2 viability | TGFb inhibitor | ATXN2 expr inh
CN(C)C(=S)NC(=O)C12CC3CC(C)(CC(C)(C3)C1)C2 | 372.1% | i | 12.9% | -16.0% | ?
CC1CC(=O)Nc2cc(S(=O)(=O)N3CCN(c4ccccc4F)CC3)ccc2S1 (stereo not given) | -56.8% | nt | nt | nt | nt
COc1cccc(-c2cccc(-c3nc(C(=O)NCc4ccc5c(c4)OCO5)cc4c3[C@H](CCO)N(S(=O)C(C)(C)C)C4)c2)c1 (stereo not given in full) | 28.2µM* | 17.8µM* | -60.1% | 15.8µM* | ?
CCN(CC)CCNC(=O)c1nc2c3c4c(sc3nc(C)n2n1)CCC4 | 7.1% | nt | nt | nt | nt
CC(=O)Nc1ccc2nc(NC(=O)c3ccco3)sc2c1 | 8.8% | i | -42.8% | 31.9% | nt
Cc1cc(C)c(Cn2c(C(O)c3ccccc3)nc3ccccc32)c(C)c1 (stereo not given) | -10.6% | ? | -38.9% | 15.8µM* | ?
O=C(c1cnccn1)N1CC(=O)N2[C@H](C1)[C@@H](c1ccc(Br)cc1)[C@@H]2CO | 5.62µM* | nt | nt | nt | nt
O=C1CSc2sc(=S)sc2SC1 | 5.01µM* | nt | nt | nt | nt
Cc1cc(C(=O)NCC2(c3ccccc3)CCC2)cc(S(N)(=O)=O)c1C | 12.0% | nt | nt | nt | nt
CC#C[C@]1(O)CC[C@H]2[C@@H]3CCC4=CC(=O)CCC4=C3[C@H](c3ccc(N(C)C)cc3)C[C@@]21C | 0.0% | nt | nt | nt | nt
Cc1ccc(/C=N/NC(=O)c2ccc(Cl)cc2)s1 | 11.1% | nt | nt | nt | nt
CC(C(=O)N(C)CC(=O)Nc1ccccc1C(F)(F)F)N(C)Cc1cccc(F)c1 (stereo not given) | -36.6% | nt | nt | nt | nt
CCOc1ccc2c(c1)C(NC(C)=O)C(=O)N2CCN1CCOCC1 (stereo not given) | 0.0% | i | -3.0% | -15.3% | nt
CCc1ccc2nc(N3CCC(C(=O)O)CC3)sc2c1 | -0.2% | i | 4.8% | 0.6% | 14.1µM*
CCc1ccc(NC(=O)C2CCCN(S(=O)(=O)c3ccc4c(c3)CC(C)N4C(C)=O)C2)cc1 (stereo not given) | 5.9% | i | -6.9% | ? | ?
Cc1cccc(-n2cc(CNCCc3nc(C)cc(C)n3)c(-c3cccc(F)c3)n2)c1 | ? | nt | -74.3% | 11.2µM* | 28.2µM*
CC(=O)c1ccc(Nc2cc(C)nc3nc(Cc4ccccc4)nn23)cc1 | -10.9% | i | -4.7% | ? | 5.4%
CC(=O)c1ccc(OCc2ccccc2)cc1O | 32.0% | nt | nt | nt | nt
CC1(OC(=O)CCc2ccccc2)C(=O)C=C2C=C(c3ccc(C#N)cc3)N(Cc3ccccc3)C=C2C1=O (stereo not given) | -15.8% | i | -8.8% | -5.8% | -14.9%
Cc1ccc(NC(=S)Nc2ccccn2)cc1C | ? | ? | -24.0% | -1.3% | 3.2%
[O-][n+]1c2ccccc2cc2ccccc21 | 3.5% | i | -5.5% | 11.2µM* | ?
Nc1ccc(C(=O)OCCCc2nc3ccccc3[nH]2)cc1 | 0.0% | i | 10µM* | 4.8% | 8.8%
CCOC(=O)c1cc(-c2ccc(F)cc2)n(CCC(=O)NC2CCN(Cc3ccccc3)CC2)c1C | -29.2% | ? | 12.6µM* | ? | ?
Cc1cccc(NC(=S)NCC(C)CSc2ccc(Cl)cc2)c1 (stereo not given) | 31.6µM* | i | 14.1µM* | 12.6µM* | nt
Cc1nc(N/N=C/c2ccccn2)sc1C | -5.4% | ? | -32.4% | ? | 0.0%
Cc1nc2c(OCCC3CCCCC3)cccn2c1N(C)C(=O)CCC1CCCC1 | ? | ? | 17.8µM* | 15.8µM* | ?
CCn1c(SCC(=O)Nc2cc3c(cc2C(C)=O)OCO3)nnc1C1CC1 | -0.7% | nt | nt | nt | nt
CCOc1cccc2cc(-c3csc(Nc4cccc(C(F)(F)F)c4)n3)c(=O)oc12 | -18.0% | nt | nt | nt | nt
Cc1ccc(S(=O)(=O)Nc2nc3ccccc3nc2NCc2ccc(Cl)cc2)cc1 | -14.1% | nt | nt | nt | nt
